# In the library only some 11% were active in any assay of this set; here they are far more common.
# HTT ATP protect – Huntington cell model cytoprotection by ATP luminescence | AID 1471 | PC12 HTT-Q103 induced, cytoprotection, ATP luminescence, 40 h | Potency, µM (top dose mostly 56.4 µM), for the others: cytoprotection (ATP increase), actives largely listed as activators | 0.14% of 230,000 active; note: potency is the fitted concentration of half-maximal effect; % of control where 0% means no effect; nearly all actives have a fitted effect of over 45% in size
#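 Quantitative HTS on tebufenozide-induced (100 nM) PC12 cells expressing HTTQ103 exon 1–GFP; compounds tested as a concentration series; survival measured via cellular ATP.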
# HPGD inh – inhibitors of human 15-hydroxyprostaglandin dehydrogenase (HPGD); purified HPGD, NADH fluorescence kinetic, PGE2 substrate; AID 894; 4.3% of 150,000 active; P15428; Potency, µM, without a hit: at the top dose activity change, negative = inhibition, hits mostly inhibitors; active = well fitted inhibition curve with a large enough effect, not every such curve was filed as active; inconclusive = small, poorly fitted or top-dose-only effect, or another doubt; inactive = no such curve, though single readings can be large or run the other way; note: potency is the fitted concentration of half-maximal effect; % is set by controls: 0 for no effect and ±100 for the full control effect
#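 20 nM HPGD preincubated 15 min at room temperature with compound in 50 mM Tris-HCl pH 8, 0.01% Tween 20. Started with 1 mM NAD+ and 30 uM prostaglandin E2; NADH fluorescence (360/450 nm) read 5 times over 30-s intervals, last minus first.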
# CBFb-RUNX1 inh – CBF-beta/RUNX1 interaction disruption. AlphaScreen CBFb-His/RUNX1-biotin binding, biochemical. Potency, µM (doses to about 59.8 µM), for inactives: at the highest dose activity, negative = inhibition, usual class: inhibitors. AID 1477. 230,000 tested, under 10 active. Q01196+Q13951; note: % of control where 0% means no effect
# Target sequence (Q01196 whole entry, looked up): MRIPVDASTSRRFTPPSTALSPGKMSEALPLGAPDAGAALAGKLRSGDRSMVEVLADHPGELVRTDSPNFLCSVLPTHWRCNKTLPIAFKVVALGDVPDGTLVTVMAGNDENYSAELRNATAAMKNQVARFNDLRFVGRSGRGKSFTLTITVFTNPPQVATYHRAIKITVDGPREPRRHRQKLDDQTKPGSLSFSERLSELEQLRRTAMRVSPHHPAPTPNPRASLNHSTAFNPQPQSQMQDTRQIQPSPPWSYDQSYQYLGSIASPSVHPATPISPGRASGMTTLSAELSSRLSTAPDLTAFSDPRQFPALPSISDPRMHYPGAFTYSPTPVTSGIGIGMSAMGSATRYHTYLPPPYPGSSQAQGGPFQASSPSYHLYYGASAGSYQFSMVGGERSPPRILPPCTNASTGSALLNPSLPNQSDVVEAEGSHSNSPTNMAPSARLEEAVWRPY
# Target sequence (Q13951 whole entry, looked up): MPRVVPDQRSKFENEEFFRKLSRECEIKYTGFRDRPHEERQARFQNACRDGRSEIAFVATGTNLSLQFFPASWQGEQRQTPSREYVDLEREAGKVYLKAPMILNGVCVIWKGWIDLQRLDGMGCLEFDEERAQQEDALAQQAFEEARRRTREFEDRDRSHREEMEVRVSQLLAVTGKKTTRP
#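 CBF-beta (His) and RUNX1 (biotin), 30 nM each; 20 min preassociation; + compound, 15 min; + beads 50 ng each (Ni, streptavidin), 90 min; RT; AlphaScreen read.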
# HttQ103 aggreg – inhibitors of mutant huntingtin aggregate formation in PC12 cells | PC12 HttQ103-GFP aggregates, Acumen cytometry, 40 h | Potency, µM (top dose mostly 46.1 µM), for the others: at the top dose activity change, negative = inhibition, usual class: inhibitors | 1.1% of 220,000 active | AID 1688; note: potency is the fitted concentration of half-maximal effect; % is set by controls: 0 for no effect and ±100 for the full control effect; nearly all actives have a fitted effect of over 60% in size
#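 Using laser scanning cytometry, GFP-positive aggregates were counted after lysis of PC12 cells induced with 100 nM tebufenozide to express HTT exon 1 Q103–GFP. Compounds were tested in titration.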
# PNC assembly inh – blocks assembly of the perinucleolar compartment; activity change (PNC), negative = inhibition, % at 10 µM; 3.1% of 140,000 active; PC3M PTB-GFP, PNC prevalence imaging, 16 h; active compounds read low; AID 2417;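 active = readout at or below -70, meaning at least 70% loss of cells showing the perinucleolar compartment, a nuclear body marking cancer cells; inconclusive = readout between -30 and a set limit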;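 note: plate controls were DMSO wells for no effect and camptothecin positive control wells for full effect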
#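 Read-out is percentage of cells bearing a perinucleolar compartment, from automated 20x imaging of fixed, Hoechst-stained PC3M PTB-GFP cells. Cells were seeded 4 h, then exposed 16 h to compound (23 nl of library stock) in duplicate plates.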
# ALDH1A1 block – inhibitors of human aldehyde dehydrogenase 1A1 | 7.3% of 220,000 active | Purified ALDH1A1, NADH fluorescence, propionaldehyde substrate | Potency, µM (doses to about 75.3 µM), without a hit: at the highest dose activity, negative = inhibition, actives largely listed as inhibitors; active = well fitted inhibition curve with a large enough effect, not every such curve was filed as active; inconclusive = small, poorly fitted or top-dose-only effect, or another doubt; inactive = no such curve, though single readings can be large or run the other way;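 note: potency is the fitted concentration of half-maximal effect; plate controls were no enzyme wells and a reference inhibitor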
# The depositor's hits bear a star; ? = inconclusive; / = not tested or not shown; [ ] = another dose, or the depositor's remark. Unless noted, calls come from the whole dose curve; as a rule, active = well fitted curve in the direction sought with a large enough effect; inconclusive = small, poorly fitted or top-dose-only effect, or another doubt; inactive = no such curve, though single readings can be large; an effect the other way counts as inactive or inconclusive.
SMILES,HTT ATP protect,HPGD inh,CBFb-RUNX1 inh,HttQ103 aggreg,PNC assembly inh,ALDH1A1 block
CCn1cc(C(=O)N2CCN(c3ccc(OC)cc3)CC2)c(=O)c2cc(S(=O)(=O)N3CCCCC3)ccc21,-76%,/,?,0%,/,11µM*
ON1C(c2ccc(Cl)cc2Cl)N(O)[C@H]2CCCC[C@H]21 (some centres undefined),-22%,-17%,4%,-6%,?,2%
CCCn1nnc(NC(=O)C(C)Oc2ccc(Cl)cc2Cl)n1 (centres undefined),-5%,-20%,10%,-3%,26,?
COc1ccc(-c2noc(CCC(=O)NC3CCCCC3)n2)cc1OC,-16%[0.074 µM],35µM*,14%,-11%,-1,6%
CN(C)c1nc(SCC(=O)Nc2ccccc2)nc(N2CCOCC2)n1,14%,/,-12%,7%,/,25µM*
CC(C)COC[C@H](CN(Cc1ccccc1)c1ccccc1)N1CCCC1,8%[17.1 µM],-4%,-4%[21.7 µM],/,/,6%[20.9 µM]
Cc1noc(C)c1COc1ccc(C(=O)OCC(=O)N2CC3(C)CC2CC(C)(C)C3)cc1 (centres undefined),-6%,-12%,2%,-1%,31,?
O=C(c1ccncc1)N1CCN(C(=O)c2cccs2)CC1,-19%,0%,6%,19%,-5,10%
CC1(C)CC(=O)C(C=NCCN2CCN(CCCCS(=O)(=O)O)CC2)=C(O)C1,-16%[10 µM],-5%,4%,6%,?,1%
O=C(c1ccc(NC(=S)NCc2ccco2)cc1)N1CCCCC1,/,/,2%,19%,/,22µM*
CCOc1ccc(NC(=O)CSc2nnc(-c3ccccn3)n2N)cc1,-10%,-15%,-3%,0%,?,11µM*
COc1ccc(-n2cnc3ccccc32)cc1,-11%,-14%,5%,14µM*,-16,1%
Cn1c(=O)c2[nH]c(SCCN3CCOCC3)nc2n(C)c1=S,-1%[10 µM],5.6µM*,/,/,/,-11%[13.5 µM]
COc1ccc(C2=C/C(=C\c3cccc(OC(C)=O)c3)C(=O)O2)cc1,-10%[0.074 µM],-20%,-1%,8%,1,25µM*
COc1cccc(/C=N/NC(=O)Cn2cnc3c2c(=O)n(C)c(=O)n3C)c1,-23%[10 µM],/,2%,-30%[9.22 µM],/,/
CC1(C)CC[C@]2(C(=O)O)CC[C@@]3(C)C(=CCC4[C@@]5(C)CCC(O)C(C)(C)C5CC[C@@]43C)C2C1 (some centres undefined),-35%,0%,?,/,/,4%
Cn1c(SC2CCCCC2=O)nnc1-c1ccccc1F (centres undefined),-23%,/,2%,-7%,/,1%
O=C1[C@@H]2[C@H]3C(=CC[C@@H]2C(=O)N1Cc1ccccc1)C1(OCCCO1)[C@H]1O[C@@H]1[C@H]3O,-9%[10 µM],/,17%[13.1 µM],/,/,-5%[13.5 µM]
O=C(Nc1cc(S(=O)(=O)N2CCOCC2)ccc1O)c1ccc(NS(=O)(=O)c2ccc(Cl)s2)cc1,-10%[10 µM],-14%,8%,?,-134*,-13%
Cc1ccccc1N1C(=O)c2sc3nc4c(c(=O)n3c2C1=O)CCC4,28%,32µM*,1%,-4%,-4,28µM*
CC(C)CN(C(=O)CN1CCc2ccccc21)c1c(N)n(CC(C)C)c(=O)[nH]c1=O,-22%,/,10%,26%,/,-2%
O=C(CSc1c2c(nc3cc(Cl)ccc13)CCCC2)NCc1ccco1,13µM*,-19%,-4%,/,-17,-5%
Cn1c(Sc2ccc(Cl)cc2)c(C=O)c2ccccc21,-21%[10 µM],-13%,25%,7.9µM*,6,-2%
Clc1ccccc1-c1nn2c(-c3ccncc3)nnc2s1,2%[1.9 µM],11µM*,0%,?,4,11µM*
Oc1ccc(Nc2nc(-c3ccc4ccccc4c3)cs2)cc1,-55%[10 µM],?,-9%,23%[9.22 µM],?,?
